Experimental findings from PubChem BioAssay (NCI) are described below.

This is part of a sample that, as a whole, favours compounds with a hit. Of some 83,000 tested, about 20% had one in any assay.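 In brief: 96-well plates, 48 h treatment, single concentration, percent growth endpoint.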 A number with no mark means an inactive call. Calls of active or inactive are those of the source. Rule for the calls: active = growth percent below 10; inactive = the rest.

In this assay the test system is MDA-MB-468 breast. The assay is described as follows: NCI-60 one-dose screen, 48 h (100 = growth as untreated, 0 = no growth, -100 = all killed). The settings on record: 10 µM unless noted.
Take `CN(C)Cc1ccccn1`: the growth was 105%.
The result for `O=C(NCCNc1nccc(-c2c(-c3cccc(O)c3)nc3sccn23)n1)Nc1cc(C(F)(F)F)cc(C(F)(F)F)c1` reads 57.8%.
`CNC(=S)NNC(=O)C1CC1`: the growth is 108%.
The result for `C[C@]12CCc3nc(Nc4ccccc4)sc3C1=CC[C@@H]1[C@@H]2CC[C@]2(C)/C(=N/NC(N)=S)CC[C@@H]12` reads 14.9%.
The result for `CN(C)CN1CCN(c2ccc3nc(-c4ccc5nc(-c6ccc(C(F)(F)F)cc6)[nH]c5c4)[nH]c3c2)CC1` reads 13.7%.
To `O=C(NNC(=S)Nc1ccccc1)c1cc2ccc1CCc1ccc(cc1)CC2` belongs 67%.
Take `CCOC(=O)C1=C(C)C(Cl)=N/C1=C\c1[nH]c(Cl)c(C)c1C(=O)OCC`: the growth was 102%.
As for `CC(=O)NC(C)(C)C(=O)N1CCC[C@H]1C(=O)NC(C)(C)C(=O)N[C@@H](C)C(=O)NC(C)(C)C(=O)N[C@@H](C)C(=O)N[C@@H](CCC(N)=O)C(=O)NC(C)(C)C(=O)N[C@H](C(=O)NC(C)(C)C(=O)NCC(=O)N[C@@H](CC(C)C)C(=O)NC(C)(C)C(=O)N1CCC[C@H]1C(=O)N[C@H](C(=O)NC(C)(C)C(=O)NC(C)(C)C(=O)N[C@@H](CCC(N)=O)C(=O)N[C@@H](CCC(N)=O)C(=O)N[C@H](CO)Cc1ccccc1)C(C)C)C(C)C`, the growth is 3.71% [4.25 µM] (active).
As for `C=C1CCC2(C#N)[C@H]3[C@H](CC[C@@H]2C)[C@@H](C)C[C@@H](CC(C)(C)NC(=O)CN2CCC2=O)[C@H]13` (some centres undefined), the growth was 58%.
